These results are taken from PubChem BioAssay.

A short description of assay [1]: inhibitors of TNFa-induced NFkB p65 translocation, primary screen, imaging, HUVEC, MLSMR starter and 10KST1 sets (AID 438;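 active = inhibition above 20% together with a positive visual image hit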;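 note: compound added about 3h40 before a 20 min TNFalpha stimulation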;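 for inhibition: signal is the nuclear over cytoplasmic p65 intensity ratio per well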). The settings on record: HUVEC TNFa-induced p65 nuclear translocation; cell count: measured here: nuclei count (cytotoxicity indicator), at 2.08 µM; inhibition: at 2 µM, stronger effect = higher value, 0% TNFa-plus-vehicle, 100% no-TNFa wells.
Assay [2] can be described thus: inhibitors of mutant huntingtin aggregation, primary screen, imaging, exon1htt(103Q)mCFP cells, high-content imaging (AID 483;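 active = visual image review flags a hit and inhibition of aggregation exceeds 20%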;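 note: compound exposure lasted 3 days before fixation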;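 for nuclei count: percent of the per-plate median nuclei count of sample wells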). The settings on record: exon1htt(103Q)mCFP cell line, aggregate imaging, at 2 µM; inhibition of aggregation: stronger effect = higher value; nuclei count: measured here: cell count, toxicity.
The nature of assay [3]: inhibitors of E-selectin induction by TNFa, primary screen, imaging, HUVEC, immunofluorescence, MLSMR starter and 10KST1 sets (AID 487;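 active = visually confirmed hit in the image check and inhibition above 20%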;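 for inhibition: signal is fraction of cell area covered by stained E-selectin grains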;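 for nuclei count: 100% = median nuclei count of all wells on the same plate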). The note with it: HUVEC TNFalpha-induced E-selectin immunofluorescence imaging, at 2 µM; inhibition: stronger effect = higher value; nuclei count: measured here: cell number, toxicity.
Assay [4] has as its target Voltage-gated potassium channel subunit beta-2 (Rattus norvegicus) (UniProt P62483). Briefly: KvBeta enzyme negative modulators, primary screen, biochemical, NADPH fluorescence (AID 622;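 active = fluorescence slope higher than the sample average by over 3 SD, cut at about -0.22 in these data, passing the limit was not always enough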;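 note: slope of raw intensity against log time taken from 70 to 1610 s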). The note with it: recombinant KvBeta, 4-cyanobenzaldehyde reduction, at 10 µM, stronger effect = higher value.
For assay [5] the target is unchanged. Briefly: KvBeta positive modulators, primary screen, biochemical, NADPH fluorescence (AID 623;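 active = NADPH fluorescence slope more negative than the mean of all samples by about 3 SD, 99.7% confidence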;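 note: fluorescence intensity change per second fitted from 20 to 320 s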). The note with it: Recombinant KvBeta, NADPH fluorescence decrease slope, 10 min; at 10 µM; stronger effect = lower value.
The target in assay [6] is Alpha-2C adrenergic receptor (Homo sapiens) (UniProt P18825). Briefly: modulators of alpha2C/GIRK thallium flux, primary screen, cell-based, HEK293 alpha2C/GIRK1/2 (AID 624;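 active = fluorescence slope after compound addition differing from the mean of all screened samples at 99.7% confidence, in either direction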;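 note: slope of fluorescence ratio to pre-addition baseline per second over 15 to 24 s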). The note with it: thallium flux BTC fluorescence, at 10 µM, actives lie on both sides.
Assay [7] in a line: inhibitors of Sendai virus-induced IRF3 signaling, primary screen, TLR/RLR signaling modifier project, cell-based, Sendai virus stimulus, luciferase, 10K MLSCN set (AID 602276).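 Note: firefly luciferase from ISG56 promoter only with Renilla not read in this screen; 0% = Sendai virus plus DMSO and 100% = medium plus DMSO without virus.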 The settings on record: HEK293 RL24 IRF3 luciferase reporter, at 10 µM, stronger effect = higher value. A general note: In a reporter assay the amount or activity of a reporter protein is the signal.
Assay [8] can be described thus: inhibitors of poly I:C-induced TLR3 signaling, primary screen, cell-based, poly I:C stimulus, luciferase, 10K MLSCN set (AID 602277;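 active = inhibition of the reporter signal at or above 50%; inactive = inhibition below 50%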). The settings on record: HEK293-TLR3 RL24 IRF3 luciferase reporter, at 10 µM, stronger effect = higher value.

Structures are written as SMILES. Calls of active or inactive are those of the source.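 Rule for the calls, unless noted: active = inhibition at or above 50% at 10 µM; inactive = inhibition below 50%.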

Alpha-2C adrenergic receptor (Homo sapiens), sequence (P18825 whole entry, looked up): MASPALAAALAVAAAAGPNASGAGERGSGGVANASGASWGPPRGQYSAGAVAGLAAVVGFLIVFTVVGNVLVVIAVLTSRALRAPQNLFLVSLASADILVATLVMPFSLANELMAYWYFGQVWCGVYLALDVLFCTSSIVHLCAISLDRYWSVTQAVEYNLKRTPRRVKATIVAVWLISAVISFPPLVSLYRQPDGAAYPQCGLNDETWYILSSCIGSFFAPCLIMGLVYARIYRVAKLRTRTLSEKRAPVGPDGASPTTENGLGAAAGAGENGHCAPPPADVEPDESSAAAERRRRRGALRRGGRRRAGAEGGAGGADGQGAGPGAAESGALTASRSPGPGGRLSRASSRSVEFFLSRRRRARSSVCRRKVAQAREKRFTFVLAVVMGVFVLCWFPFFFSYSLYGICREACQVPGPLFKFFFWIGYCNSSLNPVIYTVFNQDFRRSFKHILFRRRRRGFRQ
Voltage-gated potassium channel subunit beta-2 (Rattus norvegicus), sequence (P62483 whole entry, looked up): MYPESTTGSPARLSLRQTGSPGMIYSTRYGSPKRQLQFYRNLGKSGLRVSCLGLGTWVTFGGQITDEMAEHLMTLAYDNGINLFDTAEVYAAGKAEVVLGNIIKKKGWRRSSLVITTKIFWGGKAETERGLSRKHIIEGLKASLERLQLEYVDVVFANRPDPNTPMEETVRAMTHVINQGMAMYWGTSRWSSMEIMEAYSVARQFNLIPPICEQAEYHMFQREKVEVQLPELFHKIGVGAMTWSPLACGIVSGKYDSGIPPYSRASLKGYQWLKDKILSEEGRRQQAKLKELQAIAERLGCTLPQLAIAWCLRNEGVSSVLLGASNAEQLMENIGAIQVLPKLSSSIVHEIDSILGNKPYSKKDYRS

Broadly, the inhibition is the relative decrease from the control value, in per cent. With `O=C(NC1CCCc2ccccc21)C1CCN(c2nnc(-n3cccc3)s2)CC1` (centres undefined), the cell count in assay [1] was 686. Besides, the inhibition in assay [1] is -6% (inactive); in assay [3], -65.3% (inactive); in assay [7], 7.01% (inactive); in assay [8] it was 18.7% (inactive). For the same compound, the inhibition of aggregation in assay [2] is -12.1% (inactive). Further, the nuclei count in assay [2] was 116%; in assay [3] it was 114%. Further, the fluorescence slope in assay [4] is -0.583 (inactive). Also, the NADPH fluorescence slope in assay [5] is -3e-05 (inactive). The slope in assay [6] was 0.00726 (inactive).

For the compound `O=c1[nH]c(SCc2ccc(F)cc2)nc2c1cnn2-c1ccc(F)cc1`, the cell count in assay [1] amounted to 652. Besides, the inhibition in assay [1] is -31% (inactive); in assay [3] it was -0.1% (inactive); in assay [7] it was -21.2% (inactive); in assay [8], -12.1% (inactive). Also, the inhibition of aggregation in assay [2] is -8.4% (inactive). Further, the nuclei count in assay [2] worked out at 95.8%; in assay [3], 110%. Moreover, the fluorescence slope in assay [4] is -0.57 (inactive). Further, in assay [5], the NADPH fluorescence slope was 1e-05 (inactive). Besides, the slope in assay [6] was 0.00683 (inactive).

As to `O=C(O)C1CCCCC1C(=O)NCCc1ccccc1` (centres undefined), in assay [1], the cell count was 350. In addition, the inhibition is 4.6% (inactive) in assay [1], -165% (inactive) in assay [3], -15.8% (inactive) in assay [7] and -11.5% (inactive) in assay [8]. Further, the inhibition of aggregation in assay [2] is 14.3% (inactive). Besides, the nuclei count was determined as 99.3% in assay [2] and 103% in assay [3]. Moreover, the fluorescence slope in assay [4] is -0.535 (inactive). In assay [5], the NADPH fluorescence slope was -5.8e-05 (inactive). In addition, in assay [6], the slope was 0.00513 (inactive).

As to `O=C(CSc1nc(O)c(Cc2ccccc2)c(=O)[nH]1)Nc1ccccc1`, in assay [1], the cell count is 366. The inhibition in assay [1] was 5.3% (inactive); in assay [3], 5.2% (inactive); in assay [7], 3.29% (inactive); in assay [8] it was 24.3% (inactive). In addition, the inhibition of aggregation in assay [2] is 0.2% (inactive). Also, the nuclei count in assay [2] was 95.2%; in assay [3], 115%. In addition, the fluorescence slope in assay [4] was -0.44 (inactive). The NADPH fluorescence slope in assay [5] was -3e-05 (inactive). Also, in assay [6], the slope was 0.00311 (inactive).

As to `O=C(NCCCN1CCOCC1)c1cc(-c2ccc(O)cc2)on1`, the cell count in assay [1] was 614. In addition, the inhibition is -1.6% (inactive) in assay [1], -46.9% (inactive) in assay [3], 2.55% (inactive) in assay [7] and -5.13% (inactive) in assay [8]. Moreover, in assay [2], the inhibition of aggregation is -5.2% (inactive). In addition, the nuclei count amounted to 92.4% in assay [2] and 114% in assay [3]. The fluorescence slope in assay [4] is -0.565 (inactive). In assay [5], the NADPH fluorescence slope was -3.8e-05 (inactive). Also, in assay [6], the slope is 0.00654 (inactive).

In the case of `O=C(CN1CCOCC1)N1CCCc2c1c(=O)oc1ccc(OCc3ccccc3)cc21`, in assay [1], the cell count stood at 427. Moreover, the inhibition in assay [1] was 7.3% (inactive); in assay [3] it was -40.7% (inactive); in assay [7], -0.877% (inactive); in assay [8] it was 9.59% (inactive). The inhibition of aggregation in assay [2] is 5.6% (inactive). The nuclei count in assay [2] and in assay [3] was 109% in each case. Moreover, in assay [4], the fluorescence slope was -0.589 (inactive). In addition, in assay [5], the NADPH fluorescence slope is -4.6e-05 (inactive). Also, the slope in assay [6] is 0.00267 (inactive).

Take `Cc1nn(-c2ccccc2)c(Cl)c1C(=O)NCC(=O)O`: the cell count in assay [1] worked out at 296. The inhibition was 3.9% (inactive) in assay [1], -22.6% (inactive) in assay [3], 11.2% (inactive) in assay [7] and 25.8% (inactive) in assay [8]. Also, in assay [2], the inhibition of aggregation is -6.8% (inactive). Besides, the nuclei count in assay [2] is 100%; in assay [3] it was 117%. Also, the fluorescence slope in assay [4] is -0.399 (inactive). For the same compound, the NADPH fluorescence slope in assay [5] is -6.1e-05 (inactive). In addition, the slope in assay [6] was 0.00396 (inactive).

As for `COCCn1c(-c2ccco2)nc2nc3ccccc3nc21`, the cell count in assay [1] turned out to be 237. The inhibition is 1.6% (inactive) in assay [1], -4.2% (inactive) in assay [3], -0.433% (inactive) in assay [7] and -3.38% (inactive) in assay [8]. In addition, in assay [2], the inhibition of aggregation is 23.4% (inactive). In addition, the values for the nuclei count in assay [2] and in assay [3] were 69.1% and 98.9%, respectively. Besides, the fluorescence slope in assay [4] is -0.255 (inactive). For the same compound, the NADPH fluorescence slope in assay [5] is -2.3e-05 (inactive). Besides, the slope in assay [6] was 0.00377 (inactive).

As for `Cc1ccc(-c2nc3cnccn3c2Nc2ccc3c(c2)OCO3)o1`, the cell count in assay [1] is 913. Further, the inhibition in assay [1] was 2.3% (inactive); in assay [3], -109% (inactive); in assay [7], 5.62% (inactive); in assay [8] it was 34.7% (inactive). In addition, the inhibition of aggregation in assay [2] is 2.9% (inactive). Besides, the nuclei count in assay [2] was found to be 130%; in assay [3], 114%. The fluorescence slope in assay [4] is -0.483 (inactive). For the same compound, the NADPH fluorescence slope in assay [5] was -6.6e-05 (inactive). Besides, the slope in assay [6] is 0.00517 (inactive).

On to `COc1cc(NC2=CC(=O)CC(C)(C)C2)cc(OC)c1`, for which, in assay [1], the cell count was 346. Further, the inhibition in assay [1] was 7.5% (inactive); in assay [3], -3.1% (inactive); in assay [7], -4.89% (inactive); in assay [8] it was -12.1% (inactive). The inhibition of aggregation in assay [2] was -8.1% (inactive). Besides, the nuclei count in assay [2] stood at 110%; in assay [3], 103%. The fluorescence slope in assay [4] was -0.373 (inactive). In assay [5], the NADPH fluorescence slope is 6.9e-06 (inactive). Also, the slope in assay [6] was 0.00551 (inactive).

For `CCCCCn1c(CN2CCN(C(=O)OCC)CC2)nc2c1c(=O)[nH]c(=O)n2C`, in assay [1], the cell count came to 245. For the same compound, the inhibition in assay [1] was 0.8% (inactive); in assay [3], 16.4% (inactive); in assay [7], 28.1% (inactive); in assay [8], 19.9% (inactive). The inhibition of aggregation in assay [2] was 10.4% (inactive). Further, the figures for the nuclei count in assay [2] and in assay [3] were 105% and 78.3%, respectively. Further, in assay [4], the fluorescence slope is -0.564 (inactive). The NADPH fluorescence slope in assay [5] was 7.1e-06 (inactive). The slope in assay [6] is 0.00615 (inactive).

Regarding `O=C(NCCO)c1cc2ccccc2cc1O`, the cell count in assay [1] amounted to 489. Further, the inhibition is -8.2% (inactive) in assay [1], -92.3% (inactive) in assay [3], -5.48% (inactive) in assay [7] and -4.78% (inactive) in assay [8]. The inhibition of aggregation in assay [2] is 23.4% (inactive). The nuclei count in assay [2] came to 85.8%; in assay [3], 109%. In assay [4], the fluorescence slope was -0.47 (inactive). In assay [5], the NADPH fluorescence slope was -2.1e-05 (inactive). For the same compound, the slope in assay [6] was 0.00658 (inactive).

For the compound `O=C1c2ccccc2C(Nc2cccnc2)N1Cc1ccccc1Cl` (centres undefined), in assay [1], the cell count stood at 674. The inhibition was -14.6% (inactive) in assay [1], -37.8% (inactive) in assay [3], 3.6% (inactive) in assay [7] and 18.3% (inactive) in assay [8]. Moreover, the inhibition of aggregation in assay [2] was -13.6% (inactive). For the same compound, the nuclei count in assay [2] turned out to be 105%; in assay [3] it was 109%. Also, in assay [4], the fluorescence slope is -0.422 (inactive). For the same compound, the NADPH fluorescence slope in assay [5] is -4.2e-05 (inactive). For the same compound, the slope in assay [6] was 0.00424 (inactive).

Regarding `CC1CC(C)CN(c2ncnc3c2cnn3-c2ccc(Cl)cc2)C1` (centres undefined), in assay [1], the cell count came to 584. Besides, the inhibition in assay [1] is 3.4% (inactive); in assay [3], -52.4% (inactive); in assay [7], 37.3% (inactive); in assay [8], 11.5% (inactive). Also, the inhibition of aggregation in assay [2] was 12.1% (inactive). In addition, the values for the nuclei count in assay [2] and in assay [3] were 79.5% and 112%, respectively. In assay [4], the fluorescence slope was -0.504 (inactive). The NADPH fluorescence slope in assay [5] is -2e-05 (inactive). Moreover, the slope in assay [6] is 0.00874 (inactive).
